# Most compounds without a hit are left out; they make up all but 32% or so of the library.
# CYP2C9 inhib = inhibitors of human CYP2C9 | inhibition, % at 5 µM | 96,000 tested, 20% active | CYP2C9 Supersomes, luciferin-H conversion, luminescence;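 active means blocking of liver enzyme CYP2C9 beyond about 50% at 5 µM, limit read from the data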
# Target sequence (P11712 whole entry, looked up): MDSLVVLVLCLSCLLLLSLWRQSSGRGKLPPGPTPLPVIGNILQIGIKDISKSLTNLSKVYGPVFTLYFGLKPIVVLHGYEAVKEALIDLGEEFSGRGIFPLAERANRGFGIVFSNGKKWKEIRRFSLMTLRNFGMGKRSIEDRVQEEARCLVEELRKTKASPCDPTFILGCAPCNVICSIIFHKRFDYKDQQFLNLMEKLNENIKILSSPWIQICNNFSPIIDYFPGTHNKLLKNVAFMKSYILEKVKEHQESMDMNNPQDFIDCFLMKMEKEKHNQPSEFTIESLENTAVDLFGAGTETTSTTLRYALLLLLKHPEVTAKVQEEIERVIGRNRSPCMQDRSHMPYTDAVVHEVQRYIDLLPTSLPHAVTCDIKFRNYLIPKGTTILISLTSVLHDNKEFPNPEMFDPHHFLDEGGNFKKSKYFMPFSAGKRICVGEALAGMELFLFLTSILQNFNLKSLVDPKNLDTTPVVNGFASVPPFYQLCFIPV
# CYP2C9 act = activators of human CYP2C9; AID 1024; activation factor at 5 µM; 96,000 tested, 1.4% active; recombinant CYP2C9, luciferin-H conversion, luminescence; stronger effect = higher value; factor 1 = untreated enzyme, 0 = blocked;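 active means activation factor of 2 or more for CYP2C9 at a 5 µM dose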;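 further: 0 = sulfaphenazole-blocked wells and 1 = vehicle-only wells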
# PostGolgi yeast = growth inhibition of a yeast mutant, post-Golgi transport screen; post-Golgi transport phenotypic cell assay; inhibition, % at 10 µM; 98,000 tested, 0.9% active; AID 739;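 further: yeast cells grown in 1536-well plates; yeast grown about 18 h at 30C before absorbance read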
# PostGolgi ctrl = growth of the yeast control strain, post-Golgi counter-screen | efflux-deficient yeast background strain, growth absorbance A615, 16 h | inhibition, % at 10 µM | 98,000 tested, 5% active
# CYP2C19 inhib = blocks human cytochrome P450 2C19 | P33261 | CYP2C19 Supersomes, luciferin-H EGE luminescence, 30 min | inhibition, % at 5 µM | 96,000 tested, 21% active;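 active means CYP2C19 inhibition above a set limit at 5 µM in the primary screen, cut at about 50% in these data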;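 further: plate controls were negative control wells for no effect and 2.5 mM tranylcypromine positive control for full effect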
# CYP2C19 act = cytochrome P450 2C19 (human) activation; 96,000 tested, under 10 active; activation factor at 5 µM; P33261; recombinant CYP2C19, luciferin-H EGE luminescence; stronger effect = higher value; 0 = fully inhibited enzyme, 1 = untreated enzyme;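 active means activation factor of at least 2 at 5 µM in the primary screen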;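 further: 0 = wells with 2.5 mM tranylcypromine and 1 = vehicle-only wells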
# Active calls of the source: *; x = no result shown. Unless noted, no stated cut-off is given here; in the data, active means inhibition above about 30%; inactive means the rest.
SMILES,CYP2C9 inhib,CYP2C9 act,PostGolgi yeast,PostGolgi ctrl,CYP2C19 inhib,CYP2C19 act
C=CCn1c(NC(C)c2cc(Cl)ccc2O)nc2ccccc21 (configuration not stated),46,0.5,-5,32*,68*,0.3
CCc1nnc(NC(=O)CSc2nnc(-c3ccoc3C)n2CC(C)C)s1,88*,0.1,8,1,88*,0.1
CCCc1cc2c(c(NC(C)=O)n1)c(=O)oc1ccccc12,x,x,5,-1,x,x
COCCCNC(=O)c1c(-c2ccccc2)noc1C,1,1,-4,1,7,0.9
CCc1nn(CCCC(=O)N2CCc3ccccc3C2)c(=O)c2cc3occc3n12,8,0.9,-3,16,80*,0.2
COc1ccc(CCN2CC(C(=O)NCc3ccco3)CC2=O)cc1OC (configuration not stated),9,0.9,-11,33*,10,0.9
CC12CC(NC(=O)N1c1ccc(C(=O)N3CCN(c4ccc(F)cc4)CC3)cc1)c1ccccc1O2 (configuration not stated),10,0.9,2,-4,29,0.7
COC(=O)c1ccc(C)c(NS(=O)(=O)c2ccc3c(c2)OCCO3)c1,62*,0.4,-3,8,91*,0.1
CCCOc1ccc(C(C)(O)CN2CCOCC2)cc1 (configuration not stated),44,0.6,4,7,54*,0.5
O=C(CSc1nnnn1-c1ccccc1)N1CCCc2ccccc21,58*,0.4,-3,25,80*,0.2
CCS(=O)(=O)NCc1csc(-c2ccccc2)n1,0,1,11,0,70*,0.3
COc1ccc(CN(C(=O)Cc2c[nH]c3ccccc23)C(C(=O)NC2CCCCC2)c2ccc(C)o2)cc1 (configuration not stated),94*,0.1,-12,-2,93*,0.1
CC(C)(C)NC(=O)NC(=O)CSc1nnc2ccccn12,2,1,-4,9,-2,1
CCc1nc(SCC(=O)c2ccc3c(c2)OCCO3)c2ccccc2n1,17,0.8,-4,32*,15,0.9
Cc1cc(NC(=O)COc2nnc(-c3ccccc3)c3ccccc23)no1,63*,0.4,15,-3,52*,0.5
O=C(OCc1ccc(F)cc1)c1ccc2c(c1)-c1ccccc1C2=O,15,0.9,2,38*,2,1
COC(=O)NCC(C)OC(=O)Nc1cccc(Cl)c1 (configuration not stated),35,0.6,9,7,59*,0.4
Cc1nc(COC(=O)c2c(C)nn(-c3ccccc3)c2C)cs1,69*,0.3,12,9,47,0.5
O=C(Nc1ccc(F)cc1)c1cccc2c1C(=O)N(Cc1ccccn1)C2,34,0.7,-12,20,14,0.9
Cc1cc(NC(=O)CSc2nc(-c3ccccc3)c(C#N)c(=O)[nH]2)no1,70*,0.3,-3,-14,8,0.9
C=CCc1c(C)nc(SC)nc1Nc1ccc(C)cc1,5,0.9,-12,32*,6,0.9
N#CCCn1c(Cl)nc2ccccc21,-3,1,3,9,4,1
COc1ccccc1NC(=O)CSc1nnc(-c2ccccn2)n1Cc1ccco1,77*,0.2,15,22,38,0.6
COc1cccc(OC)c1OCCOCCn1cnc2ccccc2c1=O,21,0.8,-1,-4,77*,0.2
Cc1cccc(N2CCN(C(=O)CCc3nc4ccccc4[nH]3)CC2C)c1 (configuration not stated),56*,0.4,-2,2,75*,0.2
SMILES,CYP2C9 inhib,CYP2C9 act,PostGolgi yeast,PostGolgi ctrl,CYP2C19 inhib,CYP2C19 act
CCOC(=O)c1sc(NC(=O)CSc2nnnn2-c2ccc(C)cc2C)nc1C,6,0.9,-6,-4,-2,1
C/C(CCc1ccc2c(c1)OCO2)=N\N=C1\NC(=O)CC(C(=O)Nc2ccccc2)S1 (configuration not stated),68*,0.3,8,-6,22,0.8
O=C(O)Cc1ccc(NC(=O)c2ccc(NC(=O)c3ccco3)cc2)cc1,7,0.9,-1,3,23,0.8
COC(=O)/C(=C(/F)SCC(C)=O)C(F)(F)F,69*,0.3,2,4,7,0.9
Cc1c(C#N)c2ccccc2n1CC(=O)NCc1cccnc1,54*,0.5,22,4,71*,0.3
CC(C)n1c(SCC(=O)Nc2ccc3c(c2)OCO3)nc2c1c(=O)n(C)c(=O)n2C,55*,0.4,22,10,31,0.7
C(=N\n1cnnc1)/c1ccc(OC2CSC2)cc1,85*,0.1,1,23,93*,0.1
N#C/C(=C\c1ccc(Oc2ccc(C(F)(F)F)cc2[N+](=O)[O-])cc1)c1nc2ccccc2[nH]1,21,0.8,-1,-11,18,0.8
CCOC(=O)Nc1ccc(S(=O)(=O)Nn2cnnc2)cc1,30,0.7,-1,2,11,0.9
C=CCNC(=O)c1c2c(nc3ccccc13)-c1ccccc1CC2,62*,0.4,2,-2,23,0.8
Cc1ccccc1Nc1nc(N)nc(CSc2nnc(-c3ccccc3)n2C)n1,-4,1,2,-8,-9,1.1
CCCNc1nc2c(c(=O)n(C)c(=O)n2C)n1Cc1cccc(C)c1,38,0.6,1,13,58*,0.4
COc1cc2[nH]c(=S)n(C3CCCC3)c(=O)c2cc1OC,21,0.8,-4,19,14,0.9
O=C(Nc1nc2ccccc2n1Cc1ccc(Cl)cc1)c1ccco1,11,0.9,1,9,5,0.9
CCSc1nc2ccccc2[nH]1,-27,1.3,-4,6,-6,1.1
CN(C)c1ccc(/C=C(/NC(=O)c2ccccc2)C(=O)N/N=C/c2ccc([N+](=O)[O-])c(O)c2)cc1,31,0.7,21,8,1,1
O=C(c1ccccc1)N1CCCCC(S(=O)(=O)c2ccc3ccccc3c2)C1=O (configuration not stated),-62,1.6,-13,30,54*,0.5
O=C(CSc1n[nH]c(=O)[nH]c1=O)c1ccccc1,-7,1.1,-8,-7,-7,1.1
CC1(C)CC(=O)C2=C(C1)N(c1ccc(F)cc1)C(=O)CC2c1ccccc1 (configuration not stated),28,0.7,4,-1,76*,0.2
O=C(CCn1cccc1)NCc1ccccc1,-7,1.1,-3,2,9,0.9
CCOc1ccccc1N1CCN(S(=O)(=O)c2ccc(F)c(F)c2)CC1,38,0.6,14,20,45,0.5
Cn1nc(OC(=O)Nc2ccc(F)cc2)cc1C(F)(F)F,13,0.9,-7,9,2,1
CCCc1ccc(-c2cc(C(=O)NCCc3ccc(S(N)(=O)=O)cc3)c3ccccc3n2)cc1,98*,0,14,5,45,0.6
